This passage reports fold change results from PubChem BioAssay.

Activity calls are given as the source filed them.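 The calls were made as follows: active = compounds whose cell count with miR-34 switched on is under 0.7 times the count with it off; inactive = the rest.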

The first assay in a line: viability loss with induced miR-34 in A549 – imaging, A549 dox-inducible miR-34, nuclei and caspase counts, primary screen (AID 1347080). Also: test concentration not given here. The following applies: A549 miR-34 inducible, Hoechst nuclei count, 48 h; stronger effect = lower value; cell number ratio, induced over uninduced.
For `CCCCC/C=C\C/C=C\C/C=C\C/C=C\CCCC(=O)SCC(O)CO` (centres undefined), the fold change is 0.986 (inactive). The same measure, in the same setting: next, `CCCCC[C@H](O)/C=C/[C@@H]1[C@@H](C/C=C/CCCC(=O)O)[C@H](O)C[C@H]1O`: 0.95 (inactive); `CCCCCC(=O)CC[C@H]1C(=O)C=C[C@@H]1C/C=C\CCCC(=O)O`: 0.989 (inactive).

With `CC(C)CC[C@@H](O)[C@@H](C)C1CCC2C3CC=C4C[C@@H](O)CC[C@]4(C)C3CC[C@@]21C` (some centres undefined), the fold change is 0.933 (inactive).

Staying with this assay, now noted: A549 miR-34 inducible, Hoechst nuclei count, 48 h; measured here: relative caspase fold change +Dox/-Dox.
For the compound `CCCCCC(=O)/C=C/[C@H]1[C@H](O)CC(=O)[C@@H]1CCCCCCC(=O)O`, the fold change was 1.35. Turning to `CCCCC[C@](C)(O)/C=C/[C@@H]1[C@@H](C/C=C\CCCC(=O)OC)[C@@H](O)C[C@H]1O`, the fold change was determined as 1.61. The same measure, in the same setting: as for `CCCCC/C=C\C/C=C\CCCCCCCC(=O)OCC`, the figure is 0.749. `CCCCC[C@H](O)C/C=C1/C(=O)C[C@H](O)[C@@H]1C/C=C\CCCC(=O)O`: the fold change was 1.09. Still for that read-out and setting: as for `CCCCCCC[C@H](O)/C=C/[C@@H]1[C@@H](C/C=C\CCCC(=O)O)[C@@H](O)C[C@H]1O`, the figure is 1.5; as for `CCCCC[C@H](O)/C=C/[C@@H]1[C@H]2C/C(=C\CCCC(=O)O)C[C@H]2C[C@H]1O`, 1.13. Still for that read-out and setting: as for `CCCCCCCCCCCCCCCC(=O)OC[C@@H](O)COP(=O)([O-])OCC[N+](C)(C)C`, the figure is 1.32; as for `CCCCC[C@H](O)/C=C/[C@H]1C(=O)C[C@H](O)[C@@H]1C/C=C\CCCC(=O)OCC(O)CO` (some centres undefined), 1.71; as for `CCCCCCC(Sc1nc(Cl)cc(NCc2ccc(-c3ccccc3)cc2)n1)C(=O)O` (centres undefined), 1.34.

For the compound `CC(C)OC(=O)CCC/C=C\C[C@@H]1[C@@H](/C=C/C(=O)COc2cccc(C(F)(F)F)c2)[C@H](O)C[C@@H]1O`, the fold change was 1.05. Still for that read-out and setting: next, `COc1cc([C@@H]2c3cc4c(cc3[C@@H](OC3OC5COC(C)OC5C(O)C3O)[C@H]3COC(=O)[C@H]23)OCO4)cc(OC)c1O` (some centres undefined): 1.04. Still for that read-out and setting: as for `O=C(O)CCC/C=C/C[C@@H]1[C@@H](/C=C/[C@@H](O)COc2cccc(C(F)(F)F)c2)[C@H](O)C[C@@H]1O`, the figure is 1.11; as for `c1ccc(C(OC2CCN(CCCc3nn[nH]n3)CC2)c2ccccc2)cc1`, 1.12. Same read-out and setting: next, `COc1ccc(/C=C/C(=O)CC(=O)/C=C/c2cccc(O)c2OC)cc1O`: 1.39; `CCCCC[C@H](O)/C=C/[C@H]1C2CC(CO2)[C@@H]1C/C=C\CCCC(=O)O` (some centres undefined): 0.835; `O=C(O)CCC/C=C\C[C@@H]1[C@@H](/C=C/[C@@H](O)COc2ccccc2)[C@H](O)C[C@@H]1O`: 1.11. Turning to `O=C(Cc1ccccc1Nc1c(Cl)cccc1Cl)Oc1ccc(-c2cc(=S)ss2)cc1`, the fold change amounted to 1.55. On the same count and under the same terms, as for `CCCCC(C)(C)[C@H](O)/C=C/[C@H]1C=CC(=O)[C@@H]1C/C=C\CCCC(=O)O`, the figure is 1.18. As for `CCCCC[C@H](O)/C=C/[C@H]1[C@H](O)CC(=O)[C@@H]1C/C=C\CCCC(=O)Oc1ccc(NC(C)=O)cc1`, the fold change came out at 0.876. On the same count and under the same terms, next, `Cc1c(C)c2c(c(C)c1O)CCC(C)(CCCC(C)C(=O)O)O2` (centres undefined): 0.303.

With `CCCCC/C=C\C/C=C\CCCCCCCC(=O)OCC(COC(=O)CCCCCCCCCCCCCCC)OC(=O)CCCCCCC/C=C\CCCCCCCC` (centres undefined), the fold change was found to be 0.903. The same measure, in the same setting: next, `CCCCCOc1ccccc1C(O)CC#CCCCC(=O)OC` (centres undefined): 1.89; `CCCCCCCC/C=C\CCCCCCCC(=O)N[C@H](CO)Cc1ccc(O)cc1`: 1.33. Take `C=C1C[C@H](O)[C@H](C/C=C\CCCC(=O)O)[C@H]1/C=C/[C@@H](O)CCCCC`: the fold change stood at 1.72. Turning to `CCCCCC/C=C\CCCCCCCC(=O)OCC`, the fold change amounted to 1.03. Same read-out and setting: as for `CCCCCCCCCCCCCCCC(=O)OCC`, the figure is 0.575. Take `COc1ccc2c(c1)c(CC(=O)Nc1ccc(NC(C)=O)cc1)c(C)n2C(=O)c1ccc(Cl)cc1`: the fold change worked out at 1.43. Take `CC(C)Oc1ccc(Cc2ccc(NC3=NCCN3)cc2)cc1`: the fold change is 0.967. For `CCCCC[C@H](O)/C=C/[C@H]1C=CC(=O)[C@H]1CCCCCCC(=O)O`, the fold change is 1.97. Still for that read-out and setting: as for `Cc1nnsc1C(=O)Nc1ccc(-n2nc(C(F)(F)F)cc2C(F)(F)F)cc1`, the figure is 1.08; as for `CCCCC[C@H](O)/C=C/[C@H]1CC[C@@H](O)[C@@H]1C/C=C\CCCC(=O)O`, 1.34.

Consider `CCOC(=O)c1ccnc(C(=O)OCC)c1`, for which the fold change is 0.9. Same read-out and setting: as for `CCCCC(C)(C)[C@H](O)/C=C/[C@H]1[C@H](O)CC(=O)[C@@H]1CC(=O)CCCCC(=O)O`, the figure is 1.32; as for `CCCCC[C@H](O)/C=C/[C@H]1[C@H](O)CC(=O)[C@@H]1CCCCCCCCC(=O)O`, 1.98; as for `CC(C)CCCCCCC/C=C\C(=O)O`, 0.344. For `CCCCC[C@H](O)/C=C/[C@H]1C2COC(C2)[C@@H]1C/C=C/CCCC(=O)O` (some centres undefined), the fold change was 0.876. For the compound `CCCCC/C=C\C/C=C\C/C=C\C/C=C\CCCC(=O)SCC(O)CO` (centres undefined), the fold change is 0.486. Same read-out and setting: next, `CCCCC[C@H](O)/C=C/[C@@H]1[C@@H](C/C=C/CCCC(=O)O)[C@H](O)C[C@H]1O`: 1.55; `CCCCCC(=O)CC[C@H]1C(=O)C=C[C@@H]1C/C=C\CCCC(=O)O`: 0.66. The same measure, in the same setting: next, `CC(C)CC[C@@H](O)[C@@H](C)C1CCC2C3CC=C4C[C@@H](O)CC[C@]4(C)C3CC[C@@]21C` (some centres undefined): 1.03.
